Laboratory results from PubChem BioAssay (NCATS).
Inconclusive results are not listed. Activity calls are given as the source filed them. Calls come from the whole dose curve; as a rule, active = well fitted inhibition curve with a large enough effect; inconclusive = small, poorly fitted or top-dose-only effect; inactive = flat fitted curve, though single readings scatter.

Columns and labels:
Assay in all cases: qHTS profiling for inhibitors of Plasmodium falciparum proliferation (AID 504749); note: nearly all actives have a fitted effect of over 60% in size
Details in all cases: P. falciparum in erythrocytes, SYBR Green DNA, 72 h; series mostly up to 28.7 µM
CP297 = test system: CP297
In short: (§1)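 SYBR Green fluorescence (ex 485 nm, em 535 nm) reports parasite DNA after 72 h compound exposure of infected red cells at 0.3% parasitemia, 2.5% hematocrit; signal normalized to 0.29 uM artemisinin and vehicle wells.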

CP305 = test system: CP305
In short: as §1

CP315 = test system: CP315
In short: as §1

CP325 = test system: CP325
In short: as §1

CP329 = test system: CP329
In short: as §1

CP335 = test system: CP335
In short: as §1

DFO2036 = test system: DFO2036
In short: as §1

DIV14 = test system: DIV14
In short: as §1

DIV17 = test system: DIV17
In short: as §1

DIV30 = test system: DIV30
In short: as §1

Dd2 = test system: Dd2
In short: as §1

ECU = test system: ECU
In short: as §1

FAB9 = test system: FAB9
In short: as §1

GB4 = test system: GB4
In short: as §1

HB3 = test system: HB3
In short: as §1

ICS = test system: ICS
In short: as §1

JCK = test system: JCK
In short: as §1

N140 = test system: N140
In short: as §1

P93_24 = test system: P93_24
In short: as §1

P94_40 = test system: P94_40
In short: as §1

Measured: Potency

O=C(O)/C=C/c1ccccc1
inactive: all assays above

O=C(O)[C@H]1CN(C/C=C/P(=O)(O)O)CCN1
inactive: all assays above

Cc1cc(=O)c(C(=O)N[C@@H](C(=O)N[C@@H]2C(=O)N3C(C(=O)O)=C(CSc4nnnn4C)CS[C@H]23)c2ccc(O)cc2)c[nH]1
inactive: all assays above

CC/C=C\C/C=C\C/C=C\C/C=C\C/C=C\CCCC(=O)O
inactive: all assays above

O=C1c2ccccc2C(=O)C1c1ccc(F)cc1
inactive: all assays above

CC(C)(C)CC(C)(C)c1cc(Cc2cc(C(C)(C)CC(C)(C)C)cc(-n3nc4ccccc4n3)c2O)c(O)c(-n2nc3ccccc3n2)c1
inactive: all assays above

FC(F)(F)COCC(F)(F)F
inactive: all assays above

COC(=O)CC[C@H](N)C(=O)O
inactive: all assays above

CCN(CC)CCOc1ccc2nc(N(C)C)sc2c1
inactive: all assays above

CCCCCCCCCCCC(=O)OCC(O)CO (stereo not drawn)
inactive: all assays above

CN[C@@H]1[C@H](O[C@H]2[C@H](O[C@H]3[C@H](O)[C@@H](O)[C@H](N=C(N)N)[C@@H](O)[C@@H]3N=C(N)N)O[C@@H](C)[C@]2(O)C=O)O[C@@H](CO)[C@H](O)[C@H]1O
inactive: all assays above

COc1cc(S(C)=O)ccc1-c1nc2ncccc2[nH]1 (stereo not drawn)
inactive: all assays above

C[Si](C)(C)O[Si](C)(C)C
inactive: all assays above

O=C(NNCNNC(=O)c1ccncc1)c1ccncc1
inactive: all assays above

Cc1cccc(Nc2ncccc2C(=O)O)c1C
inactive: all assays above

CC(=O)N=c1sc(S(N)(=O)=O)nn1C
not listed: P93_24 | P94_40
inactive: all other assays above

O=C(CCCCCCCCCCCCC1CCCC1)Nc1ccc(S(=O)(=O)c2ccc(NC(=O)CCCCCCCCCCCCC3CCCC3)cc2)cc1
inactive: all assays above

N[C@H](CC(=O)O)C(=O)O
inactive: all assays above

O=C(O)Cc1nn(Cc2ccc(Br)cc2F)c(=O)c2ccccc12
inactive: all assays above

CCN(CC)C(=O)c1cccnc1
inactive: all assays above

c1ccc2c(c1)OCC(CN1CCCCC1)O2 (stereo not drawn)
inactive: all assays above

CS(=O)(=O)OCC(O)C(O)COS(C)(=O)=O (stereo not drawn)
inactive: all assays above

CC(C)c1ncc([N+](=O)[O-])n1C
inactive: all assays above

CC(C)(Oc1ccc(C2CCCc3ccccc32)cc1)C(=O)O (stereo not drawn)
inactive: all assays above

CN1C(=O)C[C@@H](C(=O)N[C@@H](Cc2cnc[nH]2)C(=O)N2CCC[C@H]2C(N)=O)NC1=O
inactive: all assays above
